# Data taken from ChEMBL document CHEMBL4513216, “Probing the Open Global Health Chemical Diversity Library for Multistage-Active Starting Points for Next-Generation Antimalarials” (ACS Infect Dis, 2020).
# Out of some 69,000 compounds screened, about 8,600 (12%) showed an effect of 50% or more. Many of the other results were omitted from the sample, so strong results are more common in it than they were.
# System: Plasmodium berghei
# Test: Screen against P. berghei liver stage (PbLuc), transformed with Luciferase, at 10uM
# Type: functional, HepG2
# Details: tested at 10 uM
row,Structure (SMILES),INHIBITION
1,O=C(C1CC=CC1)N1CCC2(CC1)CNCCO2,29%
2,CN(Cc1ncc[nH]1)CC(c1cccs1)N1CCOCC1 (centres undefined),12.8%
3,O=S(=O)(c1cccnc1)N1CCN(CC(O)c2cccs2)CC1 (centres undefined),-7.28%
4,COc1ccc(COCC(O)CNC(=O)c2cccc(OC)c2)cc1 (centres undefined),23.5%
5,Cc1cccc(NC(C)C(=O)Nc2nccs2)c1 (centres undefined),79.8%
6,NCc1cn(CC2CCCN(C(=O)NCc3ccc(Cl)cc3)C2)nn1 (centres undefined),45.8%
7,Cc1cc(C)n(CCC(=O)N2CCCC(c3nc(C(C)C)no3)C2)n1 (centres undefined),30.8%
8,COc1ncnc(N)c1CNCCc1ccccc1,75.4%
9,Cc1nc(C)c(C(C)NCc2c(C)nn(CC(C)C)c2N(C)C)s1 (centres undefined),50%
10,CN1CCN(C(=O)Cn2ccc3c(Cl)cccc32)CC1,-13.6%
11,CCCc1noc(CNc2ccc(C(=O)N3CCCC3)cc2C)n1,12.7%
12,NC(=O)[C@@H]1CCCN1C(=O)c1csc(-c2ccc(C(F)(F)F)cc2)n1,28.4%
13,Cc1ccc(C(=O)NCC(C)CN2CCCC2=O)c(=O)[nH]1 (centres undefined),37.1%
14,CN1CCN(C(=O)c2cc3sccc3n2Cc2ccccc2Cl)CC1,11.7%
15,Cc1ccsc1CNC(=O)N(C)Cc1cnn(C)c1,-14.86%
16,CN(Cc1nnc(C2CC2)n1C)C1CCN(CCc2cccs2)C1 (centres undefined),-39.9%
17,c1cncc(N2CCCC3(CN(Cc4cccs4)CCO3)C2)c1 (centres undefined),63.7%
18,COCc1cc(NCCc2ccc(S(N)(=O)=O)cc2)n2nccc2n1,26.6%
19,O[C@]12CCNC[C@H]1CN(c1nccc3ccccc13)CC2,53.9%
20,COCCC(=O)N1CC[C@@H](N2CCOCC2)[C@@H]1Cc1ccccc1,38.1%
21,Cn1cnc2c1CCN(Cc1cccc(C(=O)N3CCCCC3)c1)C2,-40.01%
22,Cc1cccc(C(=O)N2CCCN(Cc3cnn(C)c3)CC2)n1,31.8%
23,CC(CCNC(=O)NCCc1ccc(S(N)(=O)=O)cc1)c1ccccc1 (centres undefined),54.8%
24,Cn1cncc1CN1CCCC1c1cncc(Oc2ccc(Cl)cc2)n1 (centres undefined),96.6%
25,Cc1ccc(F)c(-n2nnc(C(=O)O)c2-c2ccncc2)c1,7.9%
26,COc1ccc2c(c1)OCC(C(=O)NCc1ncc3c(n1)CCC3)C2 (centres undefined),-9.39%
27,CCCn1ccnc1CN1CCCC(CC)(CO)C1 (centres undefined),0.348%

row,Structure (SMILES),INHIBITION
1,Cc1ccc(CNC(=O)CN(C)CC2CCN(CCO)CC2)s1,53.8%
2,O=C1C[C@@H]2CC[C@H](CN1)N2C(=O)CCc1ccccc1,11.2%
3,CS(=O)(=O)NCc1cn2c(n1)CN(Cc1cccnc1)CC2,-12.2%
4,Oc1cc(C2CCCCN2Cc2cccs2)nc(-c2ccncc2)n1 (centres undefined),19.25%
5,NC(=O)C(NCc1ccc(Cl)s1)c1ccccc1 (centres undefined),-22.6%
6,Cc1cc(C)c2c(N3CCN(CCN4CCOCC4)CC3)ncnc2n1,40.3%
7,CNC(=O)C1CCN(C(=O)NCCc2ccc(Cl)s2)CC1,23.5%
8,CCOc1cccc(CCNC(=O)Cc2cccc(O)c2)n1,37.2%
9,COc1c(CNCc2ccc(C(=O)NC3CC3)cc2)c(C)nn1C,13.5%
10,Nc1nc2c(c(N3CCCC3)n1)CCN(Cc1ccccn1)CC2,41.5%
11,COc1ccc(CN2C[C@@H]3CN(Cc4cccnc4)CCO[C@@H]3C2)cc1,64.5%
12,O=C(NCc1cc[nH]n1)N1CCCC(N2CCCC2)C1 (centres undefined),16.9%
13,O=C(CCc1cccs1)N1CCc2[nH]nc(COc3ccccc3)c2C1,36.7%
14,CO[C@@H]1CCN(Cc2ccoc2)C[C@@H]1Cc1ccccc1,51.4%
15,Cc1cc(C(=O)N2CCC(CCn3cccn3)CC2)c(C)o1,39.5%
16,Cc1ccccc1OC1(C(=O)O)CCN(C(=O)CCc2ccco2)CC1,39.3%
17,Cc1csc(C(=O)N2CCC(O)(CN3CCc4ccccc4C3)C2)c1 (centres undefined),76.8%
18,CCOc1cccc(CNC(C)c2ccc(-n3ccnc3)cc2)c1O (centres undefined),47.1%
19,CC(C)c1cc(N2CCC(NS(C)(=O)=O)C2)nc(C(C)C)n1 (centres undefined),49.6%
20,CN(Cc1cccnc1)CC1CC12CCN(Cc1nccs1)CC2 (centres undefined),45.8%
21,Cc1nn(C)c(C)c1-c1ccc(=O)n(C(C)C(=O)NC2CCCC2)n1 (centres undefined),35.05%
22,CCCn1cc(S(=O)(=O)N[C@H]2CN(C(C)=O)C[C@@H]2C2CC2)cn1,24.2%
23,CC(C)c1nc(C2CCCN(C(=O)c3nccn4ccnc34)C2)no1 (centres undefined),9.64%
24,Cc1csc(CN2CCC3(CC2)COC(COCC2CC2)C3)n1 (centres undefined),43%
25,N#Cc1cnc(NCc2ccc(C(=O)NC3CC3)cc2)c(Cl)c1,-32.9%
26,O=C(Cn1ccc2ccccc21)NCc1ccc(C(=O)O)cc1,15.8%
27,CC(C)CN1CCn2nc(CNc3ncnc4[nH]cnc34)cc2C1,33%
